Results reported in PubChem BioAssay AID493008 (The Scripps Research Institute Molecular Screening Center, 2010).
The campaign covered roughly 340,000 compounds. About 800 (0.24%) were called active. What follows is part of a selection rich in actives, with near analogues and random picks from the rest. Unmarked numbers belong to inactive results.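 Rule for the calls: active = activation above the mean over all tested compounds plus 3 SD (cut at about 30% in these data); inactive = the rest.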

biological target: Troponin I, cardiac muscle (Homo sapiens) + Troponin T, cardiac muscle (Homo sapiens) + Troponin C, slow skeletal and cardiac muscles (Homo sapiens) (UniProt P19429+P45379+P63316); test: calcium sensitizers of cardiac thin filaments – biochemical, IANBD-TnC fluorescence, EC20 calcium, primary screen (AID 493008); conditions: IANBD-labeled TnC RTF fluorescence at EC20 calcium; at 7.2 µM; active compounds read high;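 note: rise in fluorescence read as greater calcium sensitivity of cardiac thin filaments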

| SMILES | activation |
| --- | --- |
| COc1ccccc1N=C1SCCCN1C | -2.56% |
| Cn1c(O)c(C=NCCCC(=O)O)c(=O)n(C)c1=O | 2.93% |
| CN1CCc2cc3c(cc2[C@H]1[C@@H]1OC(=O)c2c1ccc1c2OCO1)OCO3 | 0.04% |
| CCCCC(=O)N/N=C/c1c(O)n(CC)c(=S)n(CC)c1=O | 93.2% (active) |
| O=C(N/N=C/c1c(O)n(Cc2ccccc2)c(=O)[nH]c1=O)c1ccccc1 | 0.31% |
